# Measured values reported in paper PMC9911399, “Two distinct binding modes provide the RNA-binding protein RbFox with extraordinary sequence specificity”.
# Numbering of substitutions follows the chain as printed; changes in the protein carry UniProt numbers. The full ranking holds about 16,000 sequences; the median of “ka relative to ugcaugu” is about 0.096, and the highest 2% start at about 0.35. The list comes from a sample in which the highest values are over-represented; it also holds similar and randomly drawn sequences.
# T1: RBFOX1 RRM RbFoxmut (Fox-RRM*) (Homo sapiens, UniProt Q9NWB1 109-208, R118D;E147R;N151S;E152T)
# T1 sequence: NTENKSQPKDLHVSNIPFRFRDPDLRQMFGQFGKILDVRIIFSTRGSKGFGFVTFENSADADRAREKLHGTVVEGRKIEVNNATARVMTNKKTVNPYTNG
# B1: ACUUGAG (DNA:RNA)
# RNA: GGGAGACCGGAAUUCAGAUUGUCCACUUGAGUUAAAUCCCGUCGUAGCCACCA
# DNA 1: CAATCTGAATTCCGGTCTCCC
# DNA 2: TGGTGGCTACGACGGGATT
# B2: AGGGUAC (DNA:RNA)
# RNA: B1 RNA with C26G, U27G, U28G, G29U, G31C
# DNA 1: CAATCTGAATTCCGGTCTCCC
# DNA 2: TGGTGGCTACGACGGGATT
# B3: UUAACCU (DNA:RNA)
# RNA: GGGAGACCGGAAUUCAGAUUGUCCUUAACCUUUAAAUCCCGUCGUAGCCACCA
# DNA 1: CAATCTGAATTCCGGTCTCCC
# DNA 2: TGGTGGCTACGACGGGATT
# B4: UCCAUCA (DNA:RNA)
# RNA: B3 RNA with U26C, A27C, C29U, U31A
# DNA 1: CAATCTGAATTCCGGTCTCCC
# DNA 2: TGGTGGCTACGACGGGATT
# B5: GGCAGCU (DNA:RNA)
# RNA: B3 RNA with U25G, U26G, A27C, C29G
# DNA 1: CAATCTGAATTCCGGTCTCCC
# DNA 2: TGGTGGCTACGACGGGATT
# B6: GUCGAGC (DNA:RNA)
# RNA: B3 RNA with U25G, A27C, A28G, C29A, C30G, U31C
# DNA 1: CAATCTGAATTCCGGTCTCCC
# DNA 2: TGGTGGCTACGACGGGATT
# B7: GCAUUGG (DNA:RNA)
# RNA: B1 RNA with A25G, U27A, G29U, A30G
# DNA 1: CAATCTGAATTCCGGTCTCCC
# DNA 2: TGGTGGCTACGACGGGATT
# B8: GCAUGGG (DNA:RNA)
# RNA: B1 RNA with A25G, U27A, A30G
# DNA 1: CAATCTGAATTCCGGTCTCCC
# DNA 2: TGGTGGCTACGACGGGATT
# B9: GCAUGGA (DNA:RNA)
# RNA: B1 RNA with A25G, U27A, A30G, G31A
# DNA 1: CAATCTGAATTCCGGTCTCCC
# DNA 2: TGGTGGCTACGACGGGATT
# B10: CCAUGGU (DNA:RNA)
# RNA: B1 RNA with A25C, U27A, A30G, G31U
# DNA 1: CAATCTGAATTCCGGTCTCCC
# DNA 2: TGGTGGCTACGACGGGATT
# B11: GCAUGGC (DNA:RNA)
# RNA: B1 RNA with A25G, U27A, A30G, G31C
# DNA 1: CAATCTGAATTCCGGTCTCCC
# DNA 2: TGGTGGCTACGACGGGATT
# B12: GCCAUGG (DNA:RNA)
# RNA: B1 RNA with A25G, U27C, U28A, G29U, A30G
# DNA 1: CAATCTGAATTCCGGTCTCCC
# DNA 2: TGGTGGCTACGACGGGATT
# B13: GCAAUGG (DNA:RNA)
# RNA: B1 RNA with A25G, U27A, U28A, G29U, A30G
# DNA 1: CAATCTGAATTCCGGTCTCCC
# DNA 2: TGGTGGCTACGACGGGATT
# B14: GCAUAGC (DNA:RNA)
# RNA: B1 RNA with A25G, U27A, G29A, A30G, G31C
# DNA 1: CAATCTGAATTCCGGTCTCCC
# DNA 2: TGGTGGCTACGACGGGATT
# B15: CGCAUGG (DNA:RNA)
# RNA: B1 RNA with A25C, C26G, U27C, U28A, G29U, A30G
# DNA 1: CAATCTGAATTCCGGTCTCCC
# DNA 2: TGGTGGCTACGACGGGATT
# B16: GUCAUGG (DNA:RNA)
# RNA: B3 RNA with U25G, A27C, C29U, C30G, U31G
# DNA 1: CAATCTGAATTCCGGTCTCCC
# DNA 2: TGGTGGCTACGACGGGATT
# B17: GGCAUGG (DNA:RNA)
# RNA: B1 RNA with A25G, C26G, U27C, U28A, G29U, A30G
# DNA 1: CAATCTGAATTCCGGTCTCCC
# DNA 2: TGGTGGCTACGACGGGATT
# B18: GCAUGGU (DNA:RNA)
# RNA: B1 RNA with A25G, U27A, A30G, G31U
# DNA 1: CAATCTGAATTCCGGTCTCCC
# DNA 2: TGGTGGCTACGACGGGATT
# B19: UGGUGUC (DNA:RNA)
# RNA: B1 RNA with A25U, C26G, U27G, A30U, G31C
# DNA 1: CAATCTGAATTCCGGTCTCCC
# DNA 2: TGGTGGCTACGACGGGATT
# B20: AAUUGGG (DNA:RNA)
# RNA: B1 RNA with C26A, A30G
# DNA 1: CAATCTGAATTCCGGTCTCCC
# DNA 2: TGGTGGCTACGACGGGATT
# B21: UGUUGGC (DNA:RNA)
# RNA: B1 RNA with A25U, C26G, A30G, G31C
# DNA 1: CAATCTGAATTCCGGTCTCCC
# DNA 2: TGGTGGCTACGACGGGATT
# B22: GUUAACC (DNA:RNA)
# RNA: B3 RNA with U25G, A27U, C29A, U31C
# DNA 1: CAATCTGAATTCCGGTCTCCC
# DNA 2: TGGTGGCTACGACGGGATT
# B23: UUCCCAG (DNA:RNA)
# RNA: B3 RNA with A27C, A28C, C30A, U31G
# DNA 1: CAATCTGAATTCCGGTCTCCC
# DNA 2: TGGTGGCTACGACGGGATT
# B24: GUUACAG (DNA:RNA)
# RNA: B1 RNA with A25G, C26U, U28A, G29C
# DNA 1: CAATCTGAATTCCGGTCTCCC
# DNA 2: TGGTGGCTACGACGGGATT
# B25: GUUCAGG (DNA:RNA)
# RNA: B1 RNA with A25G, C26U, U28C, G29A, A30G
# DNA 1: CAATCTGAATTCCGGTCTCCC
# DNA 2: TGGTGGCTACGACGGGATT
# B26: AGGUUCG (DNA:RNA)
# RNA: B1 RNA with C26G, U27G, G29U, A30C
# DNA 1: CAATCTGAATTCCGGTCTCCC
# DNA 2: TGGTGGCTACGACGGGATT
# B27: GUCCAGG (DNA:RNA)
# RNA: B1 RNA with A25G, C26U, U27C, U28C, G29A, A30G
# DNA 1: CAATCTGAATTCCGGTCTCCC
# DNA 2: TGGTGGCTACGACGGGATT
# B28: AGGUUGU (DNA:RNA)
# RNA: B1 RNA with C26G, U27G, G29U, A30G, G31U
# DNA 1: CAATCTGAATTCCGGTCTCCC
# DNA 2: TGGTGGCTACGACGGGATT
# B29: AGGUUUG (DNA:RNA)
# RNA: B1 RNA with C26G, U27G, G29U, A30U
# DNA 1: CAATCTGAATTCCGGTCTCCC
# DNA 2: TGGTGGCTACGACGGGATT
# B30: ACCAGGU (DNA:RNA)
# RNA: B1 RNA with U27C, U28A, A30G, G31U
# DNA 1: CAATCTGAATTCCGGTCTCCC
# DNA 2: TGGTGGCTACGACGGGATT
# B31: AGCGAUU (DNA:RNA)
# RNA: B1 RNA with C26G, U27C, U28G, G29A, A30U, G31U
# DNA 1: CAATCTGAATTCCGGTCTCCC
# DNA 2: TGGTGGCTACGACGGGATT
# Target: T1, RBFOX1 RRM RbFoxmut (Fox-RRM*)
# Test: EMSA; HiTS-Eq, 1 nM pool, 10 min; buffer printed only for the single-RNA assays: 10 mM Tris pH 7.5, 150 mM NaCl, 3.4 mM EDTA, 0.001% NP-40, 30 C
# Conditions: tags: His6 N-terminal (pET28a); label: 5' 32P
# Outline: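 These values rest on relative association constants, computed from read-count changes of each RNA species versus the control reaction and normalised to the cognate motif. Reads came from free RNA recovered by 8% native PAGE after purified RbFox RRM (wild type or mutant) at increasing concentrations was equilibrated for 10 min in 50 µL with 1 nM of a 5′-radiolabelled pool with 7 randomized nucleotides and DNA-annealed flanks.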
row,Binder,binding signal
1,B1,0.13 KA relative to UGCAUGU
2,B2,0.106 KA relative to UGCAUGU
3,B3,0.0822 KA relative to UGCAUGU
4,B4,0.0673 KA relative to UGCAUGU
5,B5,0.0642 KA relative to UGCAUGU
6,B6,0.0952 KA relative to UGCAUGU
7,B7,0.179 KA relative to UGCAUGU
8,B8,0.322 KA relative to UGCAUGU
9,B9,0.23 KA relative to UGCAUGU
10,B10,0.125 KA relative to UGCAUGU
11,B11,0.497 KA relative to UGCAUGU
12,B12,0.12 KA relative to UGCAUGU
13,B13,0.0714 KA relative to UGCAUGU
14,B14,0.126 KA relative to UGCAUGU
15,B15,0.804 KA relative to UGCAUGU
16,B16,0.154 KA relative to UGCAUGU

row,Binder,binding signal
1,B17,0.524 KA relative to UGCAUGU
2,B18,0.753 KA relative to UGCAUGU
3,B19,0.281 KA relative to UGCAUGU
4,B20,0.0731 KA relative to UGCAUGU
5,B21,0.0854 KA relative to UGCAUGU
6,B22,0.0736 KA relative to UGCAUGU
7,B23,0.103 KA relative to UGCAUGU
8,B24,0.114 KA relative to UGCAUGU
9,B25,0.0776 KA relative to UGCAUGU
10,B26,0.357 KA relative to UGCAUGU
11,B27,0.0991 KA relative to UGCAUGU
12,B28,0.332 KA relative to UGCAUGU
13,B29,0.525 KA relative to UGCAUGU
14,B30,0.11 KA relative to UGCAUGU
15,B31,0.072 KA relative to UGCAUGU
